Laboratory results: PubChem BioAssay (NCI)
About 79,000 compounds went through this panel and 15% of them were active in at least one assay; those are over-represented in the sample as a whole. Cut-off read from the data, not from the text of the source: active = growth inhibition above about 70%; inactive = the rest.

How the values were obtained:
[1] = NCI Yeast Anticancer Drug Screen. Data for the mec2-1 strain (AID 157); conditions: S. cerevisiae mec2-1 strain, at 50.0 µM, hits give high values
Outline: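 Readout is yeast growth inhibition, normalised to vehicle-treated controls, in the mec2-1 strain exposed to compound.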

[2] = NCI Yeast Anticancer Drug Screen. Data for the sgs1 mgt1 strain (AID 161);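 note: 0% = growth of cultures given vehicle only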; conditions: S. cerevisiae sgs1 mgt1 strain, at 50.0 µM, hits give high values
Outline: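 Compounds are added to genetically altered yeast, and growth is compared with cultures given vehicle alone to give percent inhibition.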

[3] = NCI Yeast Anticancer Drug Screen. Data for the cln2 rad14 strain (AID 165);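 note: 0% = growth equal to vehicle treated cultures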; conditions: S. cerevisiae cln2 rad14 strain, at 50.0 µM, hits give high values
Outline: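 Relative to vehicle controls, growth inhibition of compound-treated cln2 rad14 yeast was recorded.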

[4] = NCI Yeast Anticancer Drug Screen. Data for the bub3 strain (AID 167); conditions: S. cerevisiae bub3 mutant strain, at 50.0 µM, hits give high values
Outline: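 Steps: expose the mutant yeast strain to compound; grow alongside vehicle-treated cultures; measure growth; express inhibition against the vehicle cultures.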

[5] = NCI Yeast Anticancer Drug Screen. Data for the mlh1 rad18 strain (AID 175); conditions: S. cerevisiae mlh1 rad18 strain growth inhibition; at 50.0 µM; hits give high values
Outline: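 Test agents were incubated with a yeast strain of defined genotype (DNA damage repair defect). Inhibition of growth was derived by comparison with vehicle-exposed cultures.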

Measured: growth inhibition

O=C1C(=O)c2ccccc2C(O)=C1Br
inactive: [1] 39.4% | [2] 49.4% | [3] -61% | [4] 28.4% | [5] 29.8%

CC1=Nn2c(nnc2-c2ccc(Cl)cc2)NC(C)(C)C1
inactive: [1] 5.55% | [2] 7.65% | [3] 7.95% | [4] 39.1% | [5] 26.3%

Cc1ccc(NC(=O)C2C(=O)N(c3ccc(C)cc3)C(=O)/C2=N\NC(N)=S)cc1 (stereo not given)
inactive: [1] -25.1% | [2] -38% | [3] -10.4% | [4] -10% | [5] -26.8%

Oc1ccccc1C=Nc1ccccc1N=Cc1ccccc1O.[Zn]
inactive: [1] 4% | [2] -3.45% | [3] 26.5% | [4] -4.05% | [5] 12.9%

CC(=O)/C=C\C(=O)NNS(=O)(=O)c1ccc(C)cc1
inactive: [1] 12.7% | [2] -1.75% | [3] 9.35% | [4] 34.1% | [5] 46.7%

Cc1ccc(S(=O)(=O)NC2C(=O)c3ccccc3C(=O)C2n2ccnc2)cc1 (stereo not given)
inactive: [1] -1.8% | [2] 0.75% | [3] 2.75% | [4] 7.8% | [5] -21.5%

Cc1ncc(CO)c(/C=N/NC(N)=S)c1O
inactive: [1] -13.9% | [2] 3.7% | [3] -34.9% | [4] 0.05% | [5] 13.6%

O=S(=O)(Nc1ccccc1Cl)c1ccc(F)cc1
inactive: [1] -16.1% | [2] -6.6% | [3] 4.7% | [4] -24% | [5] 20.9%

C[C@@]1(CO)O[C@H]1CCC#C[Si](C)(C)C
inactive: [1] -32.4% | [2] -20.2% | [3] 6.7% | [4] -14.2% | [5] 1.05%

COc1ccc(OC)c(NC(=O)C(=O)C(C(=O)c2ccccc2F)C2OC(=O)c3ccccc32)c1 (stereo not given)
inactive: [1] -20.2% | [2] -27.9% | [3] -15.8% | [4] -60.2% | [5] -41.2%

O=C(/C=C\c1ccccc1)OCc1ccccc1CN1CCCCC1
inactive: [1] 11.7% | [2] 17.2% | [3] 14.6% | [4] 10.4% | [5] 12.8%

CC(=O)Oc1cc(C)ccc1C
inactive: [1] -0.5% | [2] -18.2% | [3] -55.5% | [4] -21.8% | [5] -0.35%

CCNCC(OC)C(COC)OC(=O)c1ccc([N+](=O)[O-])cc1 (stereo not given)
inactive: [1] -11.6% | [2] -7.65% | [3] -32.9% | [4] 20.4% | [5] 7.25%

N#C/C(=C(/N)N1CCOCC1)N1CCOCC1
inactive: [1] -8.95% | [2] -9.15% | [3] -13.6% | [4] 16.1% | [5] -4.2%

O=C(Nc1ccccc1-c1n[nH]c(=S)[nH]c1=O)C(F)(F)F
inactive: [1] 2.05% | [2] -10.3% | [3] -7.35% | [4] -65.8% | [5] 30.8%

CC(C)CNC(=O)/C=C/c1ccc2c(c1)OCO2
inactive: [1] -19.1% | [2] -1.4% | [3] 3.4% | [4] 6.45% | [5] -15.1%

CNC(=O)c1n[nH]c(=S)[nH]c1=O
inactive: [1] -4.9% | [2] 0.8% | [3] -52.8% | [4] -6.7% | [5] -7.5%

CN(C)C(=S)SCC(=O)c1ccccc1
inactive: [1] -27.6% | [2] -16.6% | [3] -20.2% | [4] -9.7% | [5] -10.6%

c1ccc2c(c1)ccc1c3ccccc3ccc21
inactive: [1] 10.9% | [2] 13.6% | [3] 25.6% | [4] 24.4% | [5] 17.6%

CN(C)c1ccc2c(N(C)C)cc(N(C)C)[n+](C)c2c1
inactive: [1] -23.1% | [2] -12.8% | [3] 15.2% | [4] -2% | [5] -22.4%

CCc1ccc(OC(C)=O)cc1
inactive: [1] 10.6% | [2] -13.2% | [3] -21.7% | [4] 6.6% | [5] 15.6%

CC(=O)Nc1ccc(S(=O)(=O)N/N=C/C(=O)O)cc1
inactive: [1] -32.4% | [2] -40% | [3] -22.4% | [4] 5.4% | [5] -16.6%

O=C(C[N+]12CN3CN(CN(C3)C1)C2)c1cccc2ccccc12
inactive: [1] -11.6% | [2] 9.35% | [3] -3.2% | [4] -4.7% | [5] 14.6%

Cc1ccc(C)c(NC(=S)Nc2ccccc2)c1
inactive: [1] -9% | [2] 3.5% | [3] -24.6% | [4] 54% | [5] 1.7%

Cc1cc(=O)n2c3c(cccc13)CCC2
inactive: [1] -1.5% | [2] -3.15% | [3] 7.15% | [4] 3.9% | [5] 11.9%

CC(=O)OCCOC1c2ccccc2-c2ccccc21
inactive: [1] -2.75% | [2] 18.2% | [3] 18.6% | [4] 25.3% | [5] 13.8%

ClC(=Nc1ccccc1)c1cc(N2CCOCC2)ccn1
inactive: [1] 11.1% | [2] 13.3% | [3] 8.35% | [4] 19.1% | [5] 14%

O=C(CNC(=O)C(CCC(=O)OCc1ccccc1)NC(=O)OCc1ccccc1)NCC(=O)Oc1ccc([N+](=O)[O-])cc1 (stereo not given)
inactive: [1] 13.6% | [2] 10.3% | [3] 9.3% | [4] 4% | [5] 18.1%

COC(=O)C(CCc1ccc([N+](=O)[O-])cc1)(CCc1ccc([N+](=O)[O-])cc1)C(=O)OC
inactive: [1] 3.25% | [2] 4.15% | [3] -17.9% | [4] 24.2% | [5] 34.9%

CC1C(O)CCC2C1(C)CCC1C2(C)CCC2(C)C3CC(C)(C)CCC3(C)CCC12C (stereo not given)
inactive: [1] -3.3% | [2] 12.4% | [3] -10.1% | [4] 5.75% | [5] -6.75%

O=Cc1ccc(/C=C/C(=O)O)cc1
inactive: [1] -10.1% | [2] -4.85% | [3] 5.9% | [4] -8.55% | [5] 1.1%

CC(C(=O)O)C(C)(O)C(C)(C)C (stereo not given)
inactive: [1] 1.05% | [2] -5.25% | [3] -37.4% | [4] 12.2% | [5] -6.95%

CCC(Oc1ccc(OC)c2c1C(=O)CCC2)C(=O)O (stereo not given)
inactive: [1] 1% | [2] -18.9% | [3] 11.4% | [4] -0.85% | [5] 7.55%

C=CCS(=O)CC(NC(=O)c1ccccc1)C(=O)O (stereo not given)
inactive: [1] -3.75% | [2] 20.6% | [3] -15.4% | [4] 4.1% | [5] -13.4%

CCC[C@@H]1C[C@@H](OC(=S)SC)C[C@H]2CCC(=O)N12
inactive: [1] -9.6% | [2] -7.85% | [3] -4.9% | [4] 44.9% | [5] -16.6%

CCOC(=O)CSc1nc(-c2ccc(Cl)cc2)c(C#N)c(=O)[nH]1
inactive: [1] -0.45% | [2] 2% | [3] 27.1% | [4] 8.85% | [5] -79%

CC(=O)Nc1ccc(S(=O)(=O)O)c(C(F)(F)F)c1
inactive: [1] 21.1% | [2] 12.6% | [3] -8% | [4] 26.5% | [5] 11.4%

COc1ccc(C2=CSC3=NC(C)(C)CC(C)=NN23)cc1
inactive: [1] -8.2% | [2] 7.35% | [3] 29.2% | [4] 9.25% | [5] -1.75%

O=C(CC(=O)n1nc(-c2ccccc2)c(N=Nc2ccc(Cl)cc2)c1-c1ccccc1)Nc1ccc(Cl)cc1
inactive: [1] -19.1% | [2] -11.9% | [3] -19.3% | [4] -11.1% | [5] -16.8%

CSC(=N\N=C(/C)c1ccc(Br)cc1)/N=C/N(C)C
inactive: [1] 23.2% | [2] 55.5% | [3] 19% | [4] 28.1% | [5] 31.7%
